13 sequences from article PMC8384837, “Expanding the binding specificity for RNA recognition by a PUF domain” can be followed below.

Holding throughout (assay): yeast three-hybrid, YBZ-1, SC-Leu-His + 0.5 mM 3-AT, 4 days
Common to all, as to settings: tags: N-Gal4 AD-HA kept; label: inside an RPR1-promoter hybrid RNA with tandem MS2 sites; ssRNA

In one assay the target is PUM1 PUF domain R4-MPT (Homo sapiens, UniProt Q14671 828-1176, N971M;H972P;Q975T). The method, boiled down:
(§1)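 Pumilio-1 PUF domain libraries, randomized (NNK) at the three base-contacting residues of each repeat, were co-expressed with matching RNA elements from a centromeric plasmid in strain YBZ-1 (LexA–MS2 coat fusion, HIS3 reporter). Transformants were plated on SC-Leu (input) and SC-Leu-His + 0.5 mM 3-AT (selection) for four days, and repeat regions were PCR-amplified and Illumina-sequenced. The interaction score is the log2 change in variant frequency from input to selection, with pseudocount 1 where absent.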

Another assay has as its target PUM1 PUF domain R5-TRW (Homo sapiens, UniProt Q14671 828-1176, C1007T;Q1011W). The method, boiled down:
as §1

The target of a further assay is PUM1 PUF domain R8-RWL (Homo sapiens, UniProt Q14671 828-1176, N1122R;Y1123W;Q1126L). The method, boiled down:
as §1

For a further assay, the target named is PUM1 PUF domain R3-VRF (Homo sapiens, UniProt Q14671 828-1176, C935V;Q939F). The gist of the method: as §1
The next assay deals with PUM1 PUF domain R4-SLY (Homo sapiens, UniProt Q14671 828-1176, N971S;H972L;Q975Y). The gist of the method: as §1
Another assay has as its target PUM1 PUF domain R5-GKR (Homo sapiens, UniProt Q14671 828-1176, C1007G;R1008K;Q1011R). The method, boiled down: as §1
The next assay has as its target PUM1 PUF domain R8-RWC (Homo sapiens, UniProt Q14671 828-1176, N1122R;Y1123W;Q1126C). The gist of the method:
as §1

A further assay deals with PUM1 PUF domain R8-RFR (Homo sapiens, UniProt Q14671 828-1176, N1122R;Y1123F;Q1126R). The gist of the method: as §1
The target in the next assay is PUM1 PUF domain R3-CRM (Homo sapiens, UniProt Q14671 828-1176, Q939M). The gist of the method: as §1
A further assay has as its target PUM1 PUF domain R4-GPH (Homo sapiens, UniProt Q14671 828-1176, N971G;H972P;Q975H). The gist of the method: as §1
For the next assay, the target named is PUM1 PUF domain R3-VFD (Homo sapiens, UniProt Q14671 828-1176, C935V;R936F;Q939D). The method, boiled down:
as §1

In another assay the target is T1, PUM1 PUF domain R6-NYV (Homo sapiens, UniProt Q14671 828-1176, Q1047V).
T1 sequence: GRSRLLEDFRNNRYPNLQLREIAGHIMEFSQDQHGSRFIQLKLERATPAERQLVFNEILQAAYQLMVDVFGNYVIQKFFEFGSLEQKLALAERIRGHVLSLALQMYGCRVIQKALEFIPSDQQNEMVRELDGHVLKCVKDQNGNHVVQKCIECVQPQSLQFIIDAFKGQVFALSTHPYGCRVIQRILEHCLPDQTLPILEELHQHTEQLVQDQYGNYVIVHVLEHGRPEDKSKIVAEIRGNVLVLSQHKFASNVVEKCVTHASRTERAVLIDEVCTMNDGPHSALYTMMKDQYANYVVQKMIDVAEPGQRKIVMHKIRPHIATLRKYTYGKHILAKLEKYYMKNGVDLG
The method, boiled down:
as §1

A further assay deals with PUM1 PUF domain R1-KRF (Homo sapiens, UniProt Q14671 828-1176, S863K;Q867F). The gist of the method: as §1
In the next assay the target is PUM1 PUF domain R1-RWD (Homo sapiens, UniProt Q14671 828-1176, S863R;R864W;Q867D). The method, boiled down: as §1
The target of the next assay is PUM1 PUF domain R3-SCQ (Homo sapiens, UniProt Q14671 828-1176, C935S;R936C). The method, boiled down:
as §1

For the next assay, the target named is PUM1 PUF domain R3-SVE (Homo sapiens, UniProt Q14671 828-1176, C935S;R936V;Q939E). The gist of the method: as §1
Another assay deals with PUM1 PUF domain R3-STD (Homo sapiens, UniProt Q14671 828-1176, C935S;R936T;Q939D). The gist of the method:
as §1

In the next assay the target is PUM1 PUF domain R3-YRE (Homo sapiens, UniProt Q14671 828-1176, C935Y;Q939E). The method, boiled down:
as §1

For the next assay, the target named is PUM1 PUF domain R7-RRL (Homo sapiens, UniProt Q14671 828-1176, S1079R;N1080R;E1083L). The method, boiled down: as §1
For another assay, the target named is PUM1 PUF domain R3-KPV (Homo sapiens, UniProt Q14671 828-1176, C935K;R936P;Q939V). The method, boiled down: as §1

As for “GGCUAGAACUAGUGGAUCCCCCGGCGCCCGGCGGCUCGAGCCCGGGUAAGUGUAAAUAGUCUGCAUGCCGCCGGGCGCCAUGCCUGCAGGUCGACUCUAGAAAACAUG”, the binding signal was 3.73 log2 enrichment (interaction score) in the assay with PUM1 PUF domain R4-MPT; 2.78 log2 enrichment (interaction score) with PUM1 PUF domain R5-TRW; 5.06 log2 enrichment (interaction score) in the assay with PUM1 PUF domain R8-RWL; 4.4 log2 enrichment (interaction score) with PUM1 PUF domain R3-VRF; 2.48 log2 enrichment (interaction score) with PUM1 PUF domain R4-SLY; 1.48 log2 enrichment (interaction score) in the assay with PUM1 PUF domain R5-GKR. Also, the binding signal was 4.9 log2 enrichment (interaction score) in the assay with PUM1 PUF domain R8-RWC; 6.72 log2 enrichment (interaction score) with PUM1 PUF domain R8-RFR; 3.01 log2 enrichment (interaction score) with PUM1 PUF domain R3-CRM; 4.16 log2 enrichment (interaction score) with PUM1 PUF domain R4-GPH; 6.45 log2 enrichment (interaction score) with PUM1 PUF domain R3-VFD; 4.01 log2 enrichment (interaction score) with PUM1 PUF domain R6-NYV.

On to “GGCUAGAACUAGUGGAUCCCCCGGCGCCCGGCGGCUCGAGCCCGGGUAAGUGUAAAUCGUCUGCAUGCCGCCGGGCGCCAUGCCUGCAGGUCGACUCUAGAAAACAUG”, for which the binding signal with PUM1 PUF domain R1-KRF is 3.25 log2 enrichment (interaction score).

Consider “GGCUAGAACUAGUGGAUCCCCCGGCGCCCGGCGGCUCGAGCCCGGGUAAGUGUAACUAGUCUGCAUGCCGCCGGGCGCCAUGCCUGCAGGUCGACUCUAGAAAACAUG”, for which the binding signal with PUM1 PUF domain R3-VFD was 2.56 log2 enrichment (interaction score).

As to “GGCUAGAACUAGUGGAUCCCCCGGCGCCCGGCGGCUCGAGCCCGGGUAAGUGUAAAUGGUCUGCAUGCCGCCGGGCGCCAUGCCUGCAGGUCGACUCUAGAAAACAUG”, the binding signal with PUM1 PUF domain R1-RWD was 2.32 log2 enrichment (interaction score).

Turning to “GGCUAGAACUAGUGGAUCCCCCGGCGCCCGGCGGCUCGAGCCCGGGUAAGUGUAAGUAGUCUGCAUGCCGCCGGGCGCCAUGCCUGCAGGUCGACUCUAGAAAACAUG”, the binding signal is 2.27 log2 enrichment (interaction score) in the assay with PUM1 PUF domain R3-SCQ; 4.64 log2 enrichment (interaction score) in the assay with PUM1 PUF domain R3-SVE; 2.07 log2 enrichment (interaction score) in the assay with PUM1 PUF domain R3-STD; 1.46 log2 enrichment (interaction score) with PUM1 PUF domain R3-CRM; 3.13 log2 enrichment (interaction score) with PUM1 PUF domain R3-YRE.

Take “GGCUAGAACUAGUGGAUCCCCCGGCGCCCGGCGGCUCGAGCCCGGGUAAGUCUAAAUAGUCUGCAUGCCGCCGGGCGCCAUGCCUGCAGGUCGACUCUAGAAAACAUG”: the binding signal with PUM1 PUF domain R7-RRL is 5.23 log2 enrichment (interaction score).

Regarding “GGCUAGAACUAGUGGAUCCCCCGGCGCCCGGCGGCUCGAGCCCGGGUAAGUGUCAAUAGUCUGCAUGCCGCCGGGCGCCAUGCCUGCAGGUCGACUCUAGAAAACAUG”, the binding signal in the assay with PUM1 PUF domain R5-GKR was 6.15 log2 enrichment (interaction score).

In the case of “GGCUAGAACUAGUGGAUCCCCCGGCGCCCGGCGGCUCGAGCCCGGGUAAGUUUAAAUAGUCUGCAUGCCGCCGGGCGCCAUGCCUGCAGGUCGACUCUAGAAAACAUG”, in the assay with PUM1 PUF domain R7-RRL, the binding signal is 6.01 log2 enrichment (interaction score).

Consider “GGCUAGAACUAGUGGAUCCCCCGGCGCCCGGCGGCUCGAGCCCGGGUAAGUGUAAUUAGUCUGCAUGCCGCCGGGCGCCAUGCCUGCAGGUCGACUCUAGAAAACAUG”, for which the binding signal in the assay with PUM1 PUF domain R3-SCQ was 1.65 log2 enrichment (interaction score); with PUM1 PUF domain R3-VFD, 5.14 log2 enrichment (interaction score); with PUM1 PUF domain R3-KPV it was 3.62 log2 enrichment (interaction score).

For the sequence “GGCUAGAACUAGUGGAUCCCCCGGCGCCCGGCGGCUCGAGCCCGGGUAAGCGUAAAUAGUCUGCAUGCCGCCGGGCGCCAUGCCUGCAGGUCGACUCUAGAAAACAUG”, the binding signal is 6.58 log2 enrichment (interaction score) with PUM1 PUF domain R8-RWL, 4.12 log2 enrichment (interaction score) with PUM1 PUF domain R8-RWC and 6.81 log2 enrichment (interaction score) in the assay with PUM1 PUF domain R8-RFR.

On to “GGCUAGAACUAGUGGAUCCCCCGGCGCCCGGCGGCUCGAGCCCGGGUAAGUGUGAAUAGUCUGCAUGCCGCCGGGCGCCAUGCCUGCAGGUCGACUCUAGAAAACAUG”, for which the binding signal with PUM1 PUF domain R5-TRW was 0.38 log2 enrichment (interaction score).

As to “GGCUAGAACUAGUGGAUCCCCCGGCGCCCGGCGGCUCGAGCCCGGGUAAGUGUUAAUAGUCUGCAUGCCGCCGGGCGCCAUGCCUGCAGGUCGACUCUAGAAAACAUG”, the binding signal with PUM1 PUF domain R5-GKR is 2.96 log2 enrichment (interaction score).

As to “GGCUAGAACUAGUGGAUCCCCCGGCGCCCGGCGGCUCGAGCCCGGGUAAGUGUAUAUAGUCUGCAUGCCGCCGGGCGCCAUGCCUGCAGGUCGACUCUAGAAAACAUG”, the results for the binding signal in the assay with PUM1 PUF domain R4-MPT and with PUM1 PUF domain R4-GPH were 2.81 log2 enrichment (interaction score) and 1.26 log2 enrichment (interaction score), respectively.
